Measurements from PubChem BioAssay (NCATS).
Activity calls are given as the source filed them. Calls follow the shape of the dose curve; as a rule, active = well fitted activation curve with a large enough effect; inconclusive = small, poorly fitted or top-dose-only effect; inactive = flat fitted curve, though single readings scatter.

Test: Confirmation and Secondary Assay for Modulators of Hemoglobin Beta Chain Splicing at IVS2 654 locus (AID 910);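 also: HeLa cells stably carrying EGFP split by mutant beta-globin IVS2-654 intron; % of control where 0% means no effect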
Details: HeLa EGFP-654 splicing reporter, GFP fluorescence, 48 h; series mostly up to 46.1 µM; activation (splicing correction): at the top concentration
Text: NIH Chemical Genomics Center [NCGC] NIH Molecular Libraries Screening Centers Network [MLSCN] MLSCN Grant: 1 X01 MH080684-01 PI Name: Dr. Ryszard Kole NCGC Assay Overview: Modulation of Alternative Splicing as Therapy Abnormal splicing is associated with a number of diseases, including cancer and genetic diseases such as cystic fibrosis, muscular dystrophy and beta-thalassemia. Alteration of disease associated splicing patterns provides a promising target for treatment. […] Mutations in the second intron of the b-globin gene at positions 654 or 705 are clinically relevant and cause mis-splicing which results in an out of frame gene product. […] EGFP-654 HeLa Cells as screen system. HeLa cell lines were stably transfected with a construct in which the EGFP (enhanced green fluorescent protein) cDNA was interrupted by the second intron of the beta-globin gene (IVS2-654). The ISV2 intron contains mutations which cause mis-splicing of EGFP and premature termination of EGFP which results in a nonfluorescent protein product. […] Expression of the transgene was driven by the CMV promoter. We concluded that a low molecular weight compound, which restored correct splicing of intron 2 would also generate functional EGFP protein, resulting in a fluorescent signal. Thus, the HeLa cells that express the EGFP-654 construct can be used for high throughput screening of a chemical library.
NCGC Assay Protocol Summary: Confirmatory Screening. Freshly thawed HeLa EGFP-654 cells were seeded in 5 ul of optimem media (Invitrogen) containing 2 % fetal calf serum (Hyclone) and 1x penicillin/streptomycin (Invitrogen) at a concentration of 500 cells per well in 1536-well plates. Cells were incubated overnight at 37C in 5% CO2. The next day, cells were treated with DMSO, 500 nM antisense ISV2 654 PNA control oligo, or library compound and allowed to grow at 37C in 5% CO2 for 2 days. The PNA oligo blocked the mutation site in the intron and allowed proper (wild type) splicing to occur, resulting in full length EGFP expression and also allowed for optimization of the assay parameters. Plates were read in the Acumen Explorer (TTP Labtech) using 488 nm laser excitation and 500-520 nm emission PMT filter in a 1 x 8 uM capture mode. Fluorescnet objects ranging in size from 5 to 250 uM were measured and the total peak GFP intensity for each well was used for data analysis. Keywords: Thalassemia, beta-thalassemia, beta-globin, EGFP, ISV2 654, ISV2 705, SSO, PNA, antisense, splicing, MLSMR, MLSCN, NIH Roadmap, qHTS, NCGC

Activation (splicing correction), inactive:
NCC1OC(OC2C(N)CC(N)[C@@H](O)[C@@H]2OC2O[C@H](CO)[C@@H](O[C@@H]3OC(CN)C(O)C(O)C3N)C2O)C(N)C(O)C1O (stereo not given in full) 8.96%, CCCc1cc(OC)c2c(c1)OCO2 6.5%, CC(Oc1ccccc1)C(=O)NC1C(=O)N2C(C(=O)O)C(C)(C)S[C@@H]12 (stereo not given in full) 3.95% [at 38.3 µM], NCC1O[C@@H](O[C@H]2C(O)C(O[C@@H]3C(O[C@H]4OC(CO)C(O)C(O)C4N)C(N)CC(N)[C@H]3O)O[C@@H]2CO)C(N)C(O)C1O (stereo not given in full) 3.23%, C=C(C)C1COc2cc3oc(=O)ccc3cc2O1 (stereo not given) -1.6%, CN(C)C1C(=O)C(C(N)=O)=C(O)[C@@]2(O)C(=O)C3=C(O)c4c(O)ccc(Cl)c4C(O)[C@H]3C[C@@H]12 (stereo not given in full) 4.31%, CC(=O)OC1CC2C(C)(C)C=CC(=O)[C@@]2(C)C2CC[C@@]3(C)C(c4ccoc4)OC(=O)C4OC43[C@]12C (stereo not given in full) 2.87%, CCCCCc1c2c(cc(O)c1C(=O)O)OC(=O)c1c(cc(OC)cc1C(=O)CCCC)O2 0.327% [at 38.3 µM], CC1CC[C@@]2(C(=O)O)CCC3(C)C(=CCC4[C@]5(C)CC(O)C(O)[C@](C)(CO)C5C(O)C[C@@]43C)C2C1C (stereo not given in full) 10.6%, COc1ccc(-c2cc(=O)c3c(O)c(OC)c(O[C@@H]4OC(COC5OC(C)C(O)C(O)[C@@H]5O)C(O)C(O)C4O)cc3o2)cc1 (stereo not given in full) -1.48% [at 38.3 µM], CC(C)=CCc1c(O)cc2oc(C)cc(=O)c2c1O -4.58%, CC(=O)OC1CC2C(C)(C)C(O)C=C[C@@]2(C)C2CC[C@@]3(C)C(c4ccoc4)OC(=O)C4OC43[C@]12C (stereo not given in full) -2.39% [at 38.3 µM], COc1cccc(O)c1O 3.14% [at 38.3 µM], COc1ccc2c(c1)OCC(Cc1ccc(OC)c(O)c1)C2=O (stereo not given) 2.08%, CC1(C)CC2/C(CO)=C/C=C/[C@](C)(O)CC[C@]21O (stereo not given in full) 1.33% [at 38.3 µM], C=CCSCC=C 4.63%, CC(=O)OC1CC(O)C(C)(C)C2CC(OC(C)=O)[C@]3(C)C(CC[C@@]4(C)C(c5ccoc5)OC(=O)C5OC534)[C@]12C (stereo not given in full) -1.45% [at 38.3 µM], COc1ccc(-c2oc3c(CC=C(C)C)c(O[C@H]4OC(CO)C(O)C(O)C4O)cc(O)c3c(=O)c2O[C@@H]2OC(C)C(O)C(O)C2O)cc1 (stereo not given in full) 8.08%, COC(=O)c1cc(=O)c(O)c2c(O)c(O)ccc2c1 0.497% [at 38.3 µM], COc1c2ccoc2nc2c(OC)c(OCC(O)C(C)(C)O)ccc12 (stereo not given) 0.421% [at 38.3 µM], O=C(O)C(O)C(O)C(O)C(O)C(=O)O (stereo not given) 4.17%, O=C(Cc1ccccc1)NO 8.41%, CC(C)=CCc1c2c(c(O)c3c(=O)c(O)c(-c4ccccc4)oc13)C=CC(C)(C)O2 -1.59% [at 38.3 µM], NC(CCC(=O)NC(CCSC(CC(=O)O)C(=O)O)C(=O)NCC(=O)O)C(=O)O (stereo not given) 2.54% [at 38.3 µM], C[C@@]12CCC3c4ccc(O)cc4CCC3C1CCC2O (stereo not given in full) -2.92%, Nc1nc2c([nH]c(=S)n2C2OC(CO)C(O)C2O)c(=O)[nH]1 (stereo not given) 1.27% [at 38.3 µM], O=c1cc(-c2ccccc2)oc2cccc(O)c12 -7.41%, C=CCCCCCCCCCCCc1ccco1 -1.96% [at 38.3 µM], CCC1OC(=O)C(C)[C@@H](O[C@H]2C[C@@](C)(OC)C(O)C(C)O2)C(C)[C@@H](O[C@@H]2OC(C)CC(N(C)C)C2O)[C@@](C)(O)CC(C)C(=O)[C@@H](C)C(O)[C@]1(C)O (stereo not given in full) 8.84%, CCOC(=O)C(CCc1ccccc1)NC(C)C(=O)N1C(C(=O)O)CC2CCCC21 (stereo not given) 0.167% [at 38.3 µM], COc1ccc(CNc2ncncc2-c2ccccc2CN(C)C)c(OC)c1 -0.858% [at 38.3 µM], COc1c(O)cc2c(-c3ccccc3)cc(=O)oc2c1OC 0.162% [at 38.3 µM], COc1ccc(C(C)C(=O)c2ccc(O)cc2O)cc1 (stereo not given) -5.15%, C[N+](C)(C)CCOP(=O)([O-])OP(=O)(O)OCC1OC(n2ccc(N)nc2=O)C(O)C1O (stereo not given) 16.2%, CC(=O)OC1CC2C(C)(C)C(=O)CC[C@]2(C)C2CC[C@@]3(C)C(c4ccoc4)OC(=O)C4OC43[C@]12C (stereo not given in full) -1.61% [at 38.3 µM], CC(C)(C)NC[C@@H](O)COc1nsnc1N1CCOCC1 3.78%, O=c1oc2ccccc2cc1O -3.31%, CNc1ccccc1C(=O)N1CCc2c([nH]c3ccccc23)C1=O 2.2% [at 38.3 µM], CC(=O)OC1CC[C@@]2(C)C(CC[C@@]3(C)C2CC=C2C4CC(C)(C)CC[C@]4(C(=O)O)CC[C@@]23C)C1(C)C (stereo not given in full) -2.04%, COC1OC(CO)C(OC2OC(C(=O)O)C(OC3OC(COS(=O)(=O)O)C(OC4OC(C(=O)O)C(OC5OC(CO)C(OC6OC(C(=O)O)C(OC7OC(COS(=O)(=O)O)C(OC8OC(C(=O)O)=C[C@H](O)C8OS(=O)(=O)O)C(O)C7NC(C)=O)[C@@H](O)C6O)C(O)C5NC(C)=O)[C@@H](O)C4O)C(O)C3NC(C)=O)[C@@H](O)C2O)C(O)C1NC(C)=O (stereo not given in full) 0.429% [at 38.3 µM]
